Drawing on PubChem BioAssay AID588345 (Broad Institute, 2011), this text covers outcome for 112 compounds.

Out of some 1,300 compounds screened, about 850 (65%) were called active. Not shown: some 1% with an inconclusive outcome. No rule for the calls is given here. The set was probably picked from earlier hits. Only a sample is shown. Measured potencies and affinities stand elsewhere.

The target of the assay is Dual specificity tyrosine-phosphorylation-regulated kinase 1A (Rattus norvegicus) (UniProt Q63470). Description: Dyrk1A enzyme activity inhibition – biochemical, cherry-pick, plate reader, 2124-01, dose response (AID 588345). The conditions noted are these: Dyrk1A kinase biochemical assay; series mostly up to 12 µM.
Take `Cc1cc(=O)oc2ccc(OC(=O)c3cccc(S(=O)(=O)N4CCOCC4)c3)cc12`: the call was inactive.
The entry for `CCc1cc2c(NC3CCCC3)ncnc2s1` is “inactive”; for `COc1cccc(Nc2nc(NCCO)c3ccccc3n2)c1` it is “inactive”.
The entry for `CCCCCC1CC(CC(C)C(=O)Nc2nncs2)C(=O)O1` (configuration not stated) is “inactive”; for `CCC(C)NC(=O)C1CCCN(S(=O)(=O)c2ccc3c(c2)CC(C)N3C(=O)C2CC2)C1` (configuration not stated) it is “inactive”; for `Clc1ccc(C2CC(c3cccs3)n3ncnc3N2)c(Cl)c1` (configuration not stated) it is “inactive”.
The same measure for `O=C(Cn1c(-c2cncs2)nc2ccccc21)NCc1ccccc1`: “inactive”.
For the compound `Cn1c(=O)[nH]c2cc3ccccc3cc21`, the compound was classed as inactive.
The entry for `S=c1sc2ccccc2n1CCc1ccncc1` is “inactive”; for `COc1ccc(N(CC(=O)Nc2ccc3c(c2)OCCO3)S(=O)(=O)c2c(C)nn(C)c2C)cc1` it is “inactive”; for `CC(C)(C)C1=Nn2c(nnc2-c2ccccc2F)SC1` it is “inactive”.
`O=C(Nc1ccc2cn[nH]c2c1)c1c(Cl)cccc1Cl`: the result was inactive.
As for `COc1ccc(N/C=C2\C(=O)CCc3c2oc2cc(Cl)c(O)c(Cl)c32)cc1`, the compound was called inactive.
The entry for `Oc1c(Cl)c(Cl)c2ncccc2c1Cl` is “inactive”; for `Oc1cccc2c(-c3nn[nH]n3)ccnc12` it is “inactive”.
The same measure for `Fc1ccccc1-c1nc(-c2ccc(-c3nn[nH]n3)cc2)no1`: “inactive”.
The same measure for `COc1ccc(-c2cn[nH]c2C)cc1`: “inactive”; for `Cc1cc(C)c(CN2CCN(C(=O)Cn3ccc(N)nc3=O)CC2)c(C)c1`: “inactive”.
In the case of `CCCCCCCCCCCCN1[C@@H](CC(=O)OC)c2cc(C(F)(F)F)ccc2S1(=O)=O`, the outcome was inactive.
Consider `CC(=O)c1cccc(NC(=O)Nc2ccc3c(c2)N(C)C(=O)CS3)c1`, for which the compound was called inactive.
The same measure for `CSc1nnc(-c2cc3c(-c4ccccc4)nn(C)c3s2)n1C`: “inactive”.
As for `Cn1cnc2c(=O)sc3ccccc3c21`, the call was inactive.
The same measure for `O=C(C1CC(=O)N(C2CCCC2)C1)N1CCN(c2ccc(F)cc2)CC1` (configuration not stated): “inactive”; for `c1csc(CNc2ncnc3ccc(-c4ccc5c(c4)OCCO5)cc23)c1`: “inactive”.
The entry for `O=C(NCc1ccccc1)C1=C[C@H](c2ccccc2)C[C@H](OCc2ccc(CO)cc2)O1` is “inactive”.
With `c1ccc(-c2nnc(CSc3ccc4c(c3)OCCO4)o2)cc1`, the compound was classed as inactive.
The entry for `O=[N+]([O-])c1ccc2c(c1)C(=NO)c1cc(F)ccc1-2` is “inactive”.
The entry for `O=C(O)CCC(=O)Nc1ccc(N2CCCCCC2)cc1` is “inactive”; for `Cc1cccc(Nc2nc(N)c([N+](=O)[O-])c(N3CCC(C)CC3)n2)c1` it is “inactive”; for `COC(=O)c1nccc2c1[nH]c1ccccc12` it is “inactive”.
The same measure for `CCC1NC(C(=O)O)Cc2c1[nH]c1ccccc21` (configuration not stated): “inactive”; for `CC(C)C[C@H]1COCCS(=O)(=O)N1Cc1ccc(Cl)c(Cl)c1`: “inactive”.
For `CCOC(=O)Cn1c(-c2cccnc2Cl)nc2ccccc21`, the result was inactive.
Take `O=C(CN1CCOCC1)Nc1nc2ccc([N+](=O)[O-])cc2s1`: the call was inactive.
Turning to `CC1CCc2nc(NC(=O)CN3CCN(Cc4ccc5c(c4)OCO5)CC3)sc2C1` (configuration not stated), the result was inactive.
The entry for `CC1CCc2nc(NC(=O)c3ccc(N4C(=O)CCC4=O)cc3)sc2C1` (configuration not stated) is “inactive”.
The entry for `Cc1noc(C)c1-c1ccc2ncnc(NC(C)c3ccco3)c2c1` (configuration not stated) is “inactive”.
As for `O=C(Nc1cccc(Cl)c1)ON=C1c2ccccc2-c2ccccc21`, the outcome was inactive.
The same measure for `CCC(=O)Nc1c(C#N)c2nc3ccccc3nc2n1-c1ccccc1C`: “inactive”; for `Cc1ccc(NC(=S)Nc2ccc3cn[nH]c3c2)cc1`: “inactive”; for `COc1ccc2c(c1)C(=O)N1[C@H]3c4cc(C)ccc4OC[C@@H]3[C@H](c3ccccc3)[C@]1(C)C(=O)N2`: “inactive”.
The same measure for `Cc1c(C(=O)O)sc2nc(-c3cccs3)cc(C(F)(F)F)c12`: “inactive”.
The entry for `O=C1CCCC2=C1Sc1ccc(Cl)cc1N2` is “inactive”.
`O=C1c2ccccc2S(=O)(=O)N1Cc1nnc(-c2ccccc2Br)o1`: the call was inactive.
The entry for `CC(C)=CCc1cc(-c2oc3cc(O)cc(O)c3c(=O)c2O)ccc1O` is “inactive”; for `O=C(Nc1ncc2c(n1)-c1ccccc1CC2)c1ccc(Cl)cc1` it is “inactive”.
The same measure for `CCOCCCNC(=O)C(NC(=O)c1ccc(=O)[nH]c1)c1ccc(Cl)cc1` (configuration not stated): “inactive”; for `Cc1cccc(C(C)n2nnc3ccccc32)c1O` (configuration not stated): “inactive”.
The same measure for `O=c1oc(-c2ccc(O)c(O)c2)cc2cc(O)cc(O)c12`: “inactive”; for `O=c1cc(-c2ccc(O)cc2)oc2c(O)c(O)c(O)c(O)c12`: “inactive”; for `CN(C)CCCOC(=O)COc1ccc(Br)cc1`: “inactive”.
Consider `CCn1c(NC(=O)c2ccccc2)c(-c2cccs2)c(=O)c2ccccc21`, for which the compound was classed as inactive.
The entry for `CCN(CC)C(=O)Oc1ccc2c(c1)O/C(=C\c1ccco1)C2=O` is “inactive”; for `O=c1cc(-c2ccco2)oc2c1ccc1ccccc12` it is “inactive”.
The entry for `COc1cc(/C=C2\SC(N)=NC2=O)ccc1O` is “inactive”.
The entry for `OC(c1cc(C(F)(F)F)nc2c(Cl)cc(Cl)cc12)C1CCCCN1` (configuration not stated) is “inactive”; for `O=C(O)c1cccc2c1/C(=N/O)c1ccccc1-2` it is “inactive”.
In the case of `CCn1c2ccccc2c2nc3cc(C(=O)O)ccc3nc21`, the compound was classed as inactive.
The entry for `S=C(Nc1cccnc1)Nc1cccc2cnccc12` is “inactive”; for `COc1ccc(NC(=S)N(CCc2c(C)[nH]c3ccccc23)Cc2cccnc2)cc1` it is “inactive”.
Consider `Cc1cc2nncn2c2ccccc12`, for which the compound was classed as inactive.
The same measure for `COc1ccc(NC(=O)N(C)C[C@H]2Oc3c(NS(=O)(=O)c4cccs4)cccc3C(=O)N([C@@H](C)CO)C[C@@H]2C)cc1`: “inactive”; for `C[C@@H]1C=C(C(=O)NCc2nc3ccccc3[nH]2)O[C@H](OCCCCO)C1`: “inactive”.
The same measure for `O=C1CN(C(=O)C2CCC(=O)N(CCc3ccc(Cl)cc3)C2)CCN1` (configuration not stated): “inactive”.
The same measure for `COc1ccc2nc(C)c3c(c2c1)OC(C(C)(Cl)Br)C3` (configuration not stated): “inactive”; for `COc1ccc2oc(N)c(C=O)c(=O)c2c1`: “inactive”; for `c1cnc2ncc3sccc3c2c1`: “inactive”.
As to `O=c1c(O)c(-c2ccccc2)oc2cc(O)cc(O)c12`, the call was inactive.
The entry for `O=c1c(O)c(-c2cc(O)c(O)c(O)c2)oc2cc(O)cc(O)c12` is “inactive”; for `Cc1cccc(CNc2ncnc3ccc(-c4ccc5c(c4)OCO5)cc23)c1` it is “inactive”.
The entry for `O=C(CN1CCOCC1)Nc1nc2ccc(F)cc2s1` is “inactive”.
As to `NC(=O)c1cc2ccc(O)cc2oc1=Nc1ccccc1`, the outcome was inactive.
Turning to `COc1ccc(OC)c(N=c2oc3cc(O)ccc3cc2C(N)=O)c1`, the outcome was inactive.
The same measure for `COc1ccc2nc(-n3c(O)c(C4=c5ccccc5=NC4=O)[nH]c3=S)sc2c1`: “inactive”; for `CC(=O)c1nc2ccccc2n1S(=O)(=O)c1ccc(Cl)cc1`: “inactive”; for `O=C(Nc1cccnc1)c1scc2c1OCCO2`: “inactive”.
Take `COc1cccc(C(=O)Nc2ccc(F)c(F)c2F)c1`: the compound was called inactive.
As for `Cc1cc(C(=O)CSc2nn(-c3ccccc3)c(=S)s2)c(C)n1Cc1ccco1`, the outcome was inactive.
The same measure for `Cc1cc([N+](=O)[O-])nn1Cc1ccccc1F`: “inactive”; for `CC1CCC(NC(=O)c2cc(S(=O)(=O)N3CCCCC3)c[nH]2)CC1` (configuration not stated): “inactive”; for `CN1CCN(CCNC(=O)c2cc3c(=O)n(C)c4ccccc4c3n2C)CC1`: “inactive”.
The same measure for `CN(C)CCNC(=O)c1cc2c(=O)n(C)c3ccccc3c2n1C`: “inactive”; for `O=c1cc[nH]c2c1ccc1cccnc12`: “inactive”.
The same measure for `COc1ccc2[nH]c(C)c(CCN(Cc3cccs3)C(=S)Nc3ccccc3OC)c2c1`: “inactive”; for `CN1CCc2c(sc3nc(NN)n(-c4ccc(Cl)cc4)c(=O)c23)C1`: “inactive”; for `O=C(N/N=C/c1ccccn1)c1cc(-c2ccccc2Cl)n[nH]1`: “inactive”.
Consider `CN(C)CCNC(=O)c1cc2c(s1)-c1ccccc1OC2`, for which the call was inactive.
The same measure for `O=C(COc1ccccc1)Nc1cccc(-c2nn[nH]n2)c1`: “inactive”; for `O=C(Nc1cccc(-c2cn3cccnc3n2)c1)c1ccc(Br)o1`: “inactive”.
In the case of `COc1cc(C(C)=O)ccc1Oc1ncnc2c1cnn2-c1ccccc1`, the call was inactive.
The same measure for `c1ccc2c(c1)Nc1ccncc1S2`: “inactive”; for `COc1ccc(-c2csc3ncnc(Sc4nnnn4C)c23)cc1`: “inactive”; for `Cc1ccc2oc(=O)c3cnn(CC(=O)NC4CCCCC4C)c3c2c1` (configuration not stated): “inactive”.
The entry for `N=C1S/C(=C\c2ccc(O)cc2)C(=O)N1c1ccc(F)cc1` is “inactive”.
The entry for `C=CCn1c(SCC(=O)Nc2nc3ccccc3s2)nc(O)c(CC)c1=O` is “inactive”; for `O=C(Nc1nc2ccccc2s1)c1ccc(OCC2CCCO2)cc1` (configuration not stated) it is “inactive”; for `O=C(NC(Nc1nc2ccc([N+](=O)[O-])cc2s1)(C(F)(F)F)C(F)(F)F)c1ccccc1` it is “inactive”.
As to `Cn1c(=O)c2c(nc(NCc3ccco3)n2CC(O)COc2ccccc2)n(C)c1=O` (configuration not stated), the compound was called inactive.
Consider `CC(C)NS(=O)(=O)c1ccc(OCC(=O)N(C)Cc2ccccc2)cc1`, for which the compound was called inactive.
The entry for `COc1ccc(NC(=O)N(C)C[C@H]2Oc3ccc(NC(=O)CCN4CCOCC4)cc3C(=O)N([C@H](C)CO)C[C@@H]2C)cc1` is “inactive”.
The same measure for `CC[C@@](C)(NS(=O)(=O)OCC(Cl)(Cl)Cl)c1ccccc1`: “inactive”; for `O=C1C2C(c3ccccc3)CC=CC2[C@H](c2ccoc2)N1Cc1ccccc1` (some centres not stated): “inactive”; for `Nc1nc(NCCCN2CCOCC2)nc(Nc2ccccc2)c1[N+](=O)[O-]`: “inactive”.
On to `CCN1CCN(c2nc(Nc3cccc(C)c3)nc(N)c2[N+](=O)[O-])CC1`, for which the outcome was inactive.
The same measure for `O=C(c1ccc(Cl)c(Cl)c1)N1CCC(=O)N(C(COCc2cccc(C(F)(F)F)c2)Cc2ccccc2)CC1` (configuration not stated): “inactive”; for `O=c1c2ccccc2nnn1CSc1nnc(-c2ccc3c(c2)OCO3)o1`: “inactive”; for `O=C(O)c1ccc(-n2cc(-c3cc4ccccc4oc3=O)[nH]c2=S)cc1`: “inactive”.
As for `COc1cccc(/C=C2\Oc3ccc(O)cc3C2=O)c1O`, the outcome was inactive.
The same measure for `Oc1ccc(-c2[nH]ncc2-c2nc3ccccc3s2)c(O)c1`: “inactive”; for `CNc1nc2c(N)ncnc2n1[C@H]1O[C@@H](CO)[C@H](O)[C@@H]1O`: “inactive”.
The entry for `Nc1nc(SCc2ccc([N+](=O)[O-])cc2)c2ncn(C3OC(CO)C(O)C3O)c2n1` (configuration not stated) is “inactive”; for `CCC1COCCS(=O)(=O)N1Cc1ccccc1` (configuration not stated) it is “inactive”.
